Data on 68 compounds can be found in ChEMBL document CHEMBL3988442, “University of Dundee, Small-Polar-MMV Screening Library” (2021).

Among all 48,000 compounds or so, about 13,000 (27%) showed an effect of 50% or more. The list shows a part of the results.

The test system of this test is Wolbachia pipientis. The experiment in a line: Anti-Wolbachia Cell-Based Screen. It is filed as functional. On the set-up: scale not given: in the data most compounds retested in dose-response had high values. To be noted: 5 µM.
Regarding `Cc1cc(C)cc(CCC(=O)N2CCN(c3cc(C)nc(N)n3)CC2)c1`, the “Percent Effect” value is -5.077%.

For `CCCN1CCN(C(=O)Cn2nc(C(F)(F)F)c(Br)c2C2CC2)CC1`, the “Percent Effect” value came to 112.9%.

Turning to `CC(NC(=O)NCC(C)(C)O)c1ccc(-c2ccncc2)cc1` (stereo not drawn), the “Percent Effect” value is -1.867%.

In the case of `Cn1ncc(N2CCOC(CCNC(=O)N3CCCCC3)C2)cc1=O` (stereo not drawn), the “Percent Effect” value is given as 104.2%.

`Cc1ccc(CN2CC[C@H]3OCC[C@@]3(C(=O)N3CCCO3)C2)s1`: the “Percent Effect” value is on record as 100.6%.

`N#Cc1cccc(C(=O)N2CC(c3nc(-c4ccc[nH]c4=O)no3)C2)c1`: the “Percent Effect” value was 9.318%.

`CCn1cc2c(n1)C(COCC1CC1)CN(c1ccc(C)nn1)C2` (stereo not drawn): the “Percent Effect” value turned out to be 10.52%.

As for `CCOc1ccccc1-n1c(CNC)n[nH]c1=O`, the “Percent Effect” value is given as -1.505%.

On to `O=C(NC1CC1)C1CCN(c2cccc(C(F)(F)F)n2)CC1`, for which the “Percent Effect” value is -5.657%.

In the case of `CS(=O)(=O)c1cc(Cl)cnc1C1CCN(C(=O)C2CCOCC2)CC1`, the “Percent Effect” value is reported as 98%.

With `Cc1cnc(CN(C)C2CCN(Cc3nc4c(F)cccc4[nH]3)C2)o1` (stereo not drawn), the “Percent Effect” value is recorded as 88.38%.

As to `CCN1CCC2(CC1)CC(NC(=O)N(C)C)c1cc(C)ccc12.O=C(O)C(F)(F)F` (stereo not drawn), the “Percent Effect” value is recorded as -13.82%.

For `COc1cc2c(cc1C1CC(=O)NCc3nc(N(C)C)sc31)CCC2` (stereo not drawn), the “Percent Effect” value is reported as -15.52%.

In the case of `O=C(O)C(F)(F)F.O=C(O)C(F)(F)F.O=c1ccc2c(n1Cc1cccnc1)CCN(C1CCOC1)CC2` (stereo not drawn), the “Percent Effect” value is listed as 2.129%.

Regarding `Cc1cccc(N2CCN(CCC(=O)NCc3cccnc3)CC2)c1`, the “Percent Effect” value is 6.039%.

With `Cc1cnn(CC2CCN(CC(O)c3ccccc3F)CC2)c1` (stereo not drawn), the “Percent Effect” value stood at -4.357%.

As for `CN(Cc1cccc(F)c1)C(=O)c1ccncc1Cl`, the “Percent Effect” value is -2.45%.

With `CC(C)CNC(=O)c1cn(C(C)C)cc2c(=O)[nH]nc1-2`, the “Percent Effect” value stood at 135.5%.

With `c1cnc(NCCCOC2CCOCC2)nc1`, the “Percent Effect” value is on record as 1.156%.

For the compound `CNC(=O)C1CN(c2ccnc(C)n2)CCN(C2CCOCC2)C1` (stereo not drawn), the “Percent Effect” value stood at 102.7%.

In the case of `CCN1CC2(CC1=O)CN(C(C)=O)CCN(C(=O)NC)C2` (stereo not drawn), the “Percent Effect” value was 104.3%.

On to `Cc1ccc(C(=O)N2C[C@@H](C(=O)O)[C@H](c3ccncc3)C2)cc1F`, for which the “Percent Effect” value was 1.77%.

Consider `Cc1noc(C)c1CN1C[C@@H](C(=O)O)[C@H](c2ccccc2)C1`, for which the “Percent Effect” value is reported as -10.93%.

For `COc1cc(Cl)cc(CN2CCCC(N3CCCC3)C2)c1OC` (stereo not drawn), the “Percent Effect” value amounted to 116%.

For `Cc1cnn(C2CCCN(C(=O)c3cccc(Cn4ccnc4)c3)C2)c1` (stereo not drawn), the “Percent Effect” value was 6.448%.

For the compound `Clc1cccc(-c2noc(CCN3CCN(c4ccncc4)CC3)n2)c1`, the “Percent Effect” value is 4.288%.

With `Cl.c1cnc(N2CCCC(NCc3ccc(-n4ccnc4)cc3)C2)nc1` (stereo not drawn), the “Percent Effect” value is given as 24.04%.

Regarding `Cc1ccc(CNC(=O)N2CCN(S(C)(=O)=O)CC2)n1C`, the “Percent Effect” value is on record as -9%.

Regarding `Cc1ncc(S(=O)(=O)Nc2ccnn2C2CCCCC2)[nH]1`, the “Percent Effect” value is -19.02%.

In the case of `COc1cccc(CCCn2cnnc2[S+](C)[O-])c1` (stereo not drawn), the “Percent Effect” value is given as 5.279%.

Regarding `CCN(CC)c1ccc(CNC(=O)c2cnccn2)cn1`, the “Percent Effect” value turned out to be 2.528%.

Regarding `CN(C)c1ncccc1CNS(=O)(=O)c1ccc(F)cc1F`, the “Percent Effect” value came out at 106.1%.

Regarding `CC(C)(C)c1cc(NC(=O)C2CCCO2)n(-c2ccccn2)n1` (stereo not drawn), the “Percent Effect” value was found to be -31.1%.

`CCO[C@@H]1CCN(c2ccc(C)nn2)[C@@H]1Cc1cnn(C)c1`: the “Percent Effect” value was found to be 109.6%.

`O=C(Nc1cccnc1)c1noc2c1CN(S(=O)(=O)C1CC1)CC2`: the “Percent Effect” value came to 3.652%.

For `Cc1cncc(C2CCCN(C(=O)c3scnc3C)C2)n1` (stereo not drawn), the “Percent Effect” value is -6.162%.

`COC(=O)CCC(=O)N1CCc2nc(C(=O)N(C)C)sc2CC1`: the “Percent Effect” value is listed as -18.4%.

As to `CCC(=O)c1ccc(OCC(=O)NC(C)Cc2cc(C)n[nH]2)cc1` (stereo not drawn), the “Percent Effect” value amounted to -9.204%.

On to `CC(C)c1noc(CN2CCC(C3CCCCCN3S(C)(=O)=O)CC2)n1.Cl` (stereo not drawn), for which the “Percent Effect” value is on record as 5.236%.

With `C=C(C)COc1cccc(C(=O)N(CC)Cc2nccn2C)c1`, the “Percent Effect” value turned out to be 0.123%.

Consider `OC(COCc1cccs1)CSc1nnc2ccccn12` (stereo not drawn), for which the “Percent Effect” value was 9.754%.

As to `CCS(=O)(=O)N1CCC2(CC1)CC(COC)N(c1ncccn1)C2.O=C(O)C(F)(F)F` (stereo not drawn), the “Percent Effect” value is -2.955%.

As for `CCc1cn[nH]c1C1CCCN(C(=O)c2cc(C#N)c(=O)[nH]c2C)C1` (stereo not drawn), the “Percent Effect” value is -3.715%.

Turning to `O=C(CCc1ccco1)Nc1cccc(S(=O)(=O)C(F)F)c1`, the “Percent Effect” value stood at 1.803%.

For `CS(=O)(=O)c1nccn1Cc1ccc(OC(F)F)cc1`, the “Percent Effect” value turned out to be -0.8084%.

Turning to `CC(=O)N1CCC(c2c(CN(C)C)cnc3cc(C)nn23)CC1`, the “Percent Effect” value is 74.12%.

Take `N#Cc1cnn(-c2ccc(C(=O)N(C3CCCCC3)C3CC3)cc2)c1N`: the “Percent Effect” value is on record as 50.38%.

In the case of `O=c1[nH]nc2c(N3CCC(NC4CCOCC4)CC3)nccn12`, the “Percent Effect” value is 113.4%.

On to `CN(C)c1cncc(C2CCN(C(=O)CO)CC2)n1`, for which the “Percent Effect” value stood at -8.172%.

`O=C(NC1CC1)C1CCN(c2nc3nc[nH]c(=O)c3s2)CC1`: the “Percent Effect” value came to 99.33%.

Take `COCCO[C@H]1CCN(c2ccc(C)nn2)[C@H]1Cc1cnn(C)c1`: the “Percent Effect” value is 102.2%.

As to `NC(=O)C1CCCN(S(=O)(=O)c2cnn(-c3ccccc3)c2)C1` (stereo not drawn), the “Percent Effect” value is reported as 5.842%.

For the compound `CC(=O)c1cc(CC(=O)NCc2cccc(F)c2F)cs1`, the “Percent Effect” value came out at -6.344%.

With `CCCc1nc(C)cc(N2CCC3(CCC(=O)N(CC(N)=O)C3)CC2)n1`, the “Percent Effect” value is 1.453%.

In the case of `CCc1noc(CN2CCC(C(=O)Nc3cnn(CC)c3)CC2)n1`, the “Percent Effect” value turned out to be 82.9%.

For the compound `CC(C)Cc1noc(CN(C)C[C@]2(O)CCCN3CCCC[C@@H]32)n1`, the “Percent Effect” value is 1.802%.

With `Cc1nsc(NC(=O)N2CCC(C(C)(C)O)CC2)n1`, the “Percent Effect” value amounted to -12.37%.

As for `O=C(CCc1nc(Cl)n[nH]1)N1C[C@H](CO)C[C@H](CN2CCCC2)C1`, the “Percent Effect” value is on record as -2.773%.

`CC(C)N1CCC(C(=O)N(C)C(C)c2ccon2)CC1` (stereo not drawn): the “Percent Effect” value is listed as -1.072%.

For `CC(C)CS(=O)(=O)CC(=O)NC(C)(C)c1cccc(F)c1`, the “Percent Effect” value is given as 8.066%.

As for `Cc1ccc(NC(=O)NCCCc2n[nH]c(N)c2C#N)cc1`, the “Percent Effect” value was 1.349%.

As to `Cc1ccc(C(=O)NC(C)Cn2cccn2)c(=O)[nH]1` (stereo not drawn), the “Percent Effect” value was -0.2392%.

In the case of `COCCCNC(=O)C1CN(C(=O)c2cnccn2)C1`, the “Percent Effect” value is 10.57%.

As for `CC(C)c1ncc2c(n1)CN(Cc1nc(-c3ccccn3)no1)CC2`, the “Percent Effect” value was 114.4%.

Turning to `O=C(NC[C@H]1OC[C@@H](NCc2cccs2)[C@@H]1O)N1CCOCC1`, the “Percent Effect” value was 1.798%.

On to `CC(C)CN(C)S(=O)(=O)c1ccc(Cl)cc1C#N`, for which the “Percent Effect” value was -10.78%.

As to `Cc1nccn1[C@@H]1CC[C@@H](NC(=O)CCCn2cccn2)[C@H]1O`, the “Percent Effect” value is 100.2%.

`CS(=O)(=O)c1ccc(O[C@H]2COCCN(Cc3ccncc3)C2)cc1`: the “Percent Effect” value was 8.188%.
